Experimental data published in PubChem BioAssay (NCATS).
Results filed as inconclusive are left out. A call without a number means that no potency is given here. Unmarked numbers belong to inactive results. The source made the active and inactive calls. The call rests on the fitted dose curve; in most records, active means well fitted curve in the direction sought with a large enough effect; inconclusive means small, poorly fitted or top-dose-only effect, or another doubt; inactive means no such curve, though single readings can be large; an effect the other way counts as inactive or inconclusive.

Tests used:
[1] = molecular target: Rap guanine nucleotide exchange factor 4 (Homo sapiens) (UniProt Q8WZA2); experiment: Confirmatory qHTS for antagonist of cAMP-regulated guanine nucleotide exchange factor 4 (EPAC2) (AID 1645885); further: nearly all actives have a fitted effect of over 25% in size
Sequence of Rap guanine nucleotide exchange factor 4 (Homo sapiens) (Q8WZA2 whole entry, looked up): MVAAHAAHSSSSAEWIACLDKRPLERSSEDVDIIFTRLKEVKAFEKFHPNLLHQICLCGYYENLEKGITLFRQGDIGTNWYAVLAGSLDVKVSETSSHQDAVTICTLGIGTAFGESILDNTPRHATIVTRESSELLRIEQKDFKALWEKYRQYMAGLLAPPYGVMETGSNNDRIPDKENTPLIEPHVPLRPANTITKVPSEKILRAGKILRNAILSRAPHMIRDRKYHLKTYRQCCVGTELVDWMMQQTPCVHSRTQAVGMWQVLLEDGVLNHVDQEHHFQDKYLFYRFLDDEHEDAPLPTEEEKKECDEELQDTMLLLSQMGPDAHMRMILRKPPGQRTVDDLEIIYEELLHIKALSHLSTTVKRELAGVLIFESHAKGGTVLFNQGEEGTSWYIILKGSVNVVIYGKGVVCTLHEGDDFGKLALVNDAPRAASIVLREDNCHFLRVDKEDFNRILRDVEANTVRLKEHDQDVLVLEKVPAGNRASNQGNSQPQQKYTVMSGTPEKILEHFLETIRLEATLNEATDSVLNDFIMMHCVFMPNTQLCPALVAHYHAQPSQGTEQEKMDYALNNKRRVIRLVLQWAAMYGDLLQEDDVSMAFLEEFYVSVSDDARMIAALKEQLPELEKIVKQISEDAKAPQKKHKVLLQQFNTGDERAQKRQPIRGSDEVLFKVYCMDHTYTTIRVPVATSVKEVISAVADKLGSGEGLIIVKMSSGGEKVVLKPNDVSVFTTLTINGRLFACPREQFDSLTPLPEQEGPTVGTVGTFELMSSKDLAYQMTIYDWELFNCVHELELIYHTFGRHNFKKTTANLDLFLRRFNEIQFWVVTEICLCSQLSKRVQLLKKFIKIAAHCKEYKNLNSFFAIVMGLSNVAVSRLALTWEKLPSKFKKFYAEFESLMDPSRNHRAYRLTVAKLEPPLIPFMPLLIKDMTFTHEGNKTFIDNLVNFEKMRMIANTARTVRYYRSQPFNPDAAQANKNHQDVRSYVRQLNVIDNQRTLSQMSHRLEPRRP

[2] = molecular target: Rap guanine nucleotide exchange factor 3 (Homo sapiens) (UniProt O95398); experiment: Counterscreen qHTS for antagonist of cAMP-regulated guanine nucleotide exchange factor 3 (EPAC1) (AID 1645888);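 on activity change, negative = inhibition: fluorescence loss as bound BODIPY-GDP is released from Rap1B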
Sequence of Rap guanine nucleotide exchange factor 3 (Homo sapiens) (O95398 whole entry, looked up): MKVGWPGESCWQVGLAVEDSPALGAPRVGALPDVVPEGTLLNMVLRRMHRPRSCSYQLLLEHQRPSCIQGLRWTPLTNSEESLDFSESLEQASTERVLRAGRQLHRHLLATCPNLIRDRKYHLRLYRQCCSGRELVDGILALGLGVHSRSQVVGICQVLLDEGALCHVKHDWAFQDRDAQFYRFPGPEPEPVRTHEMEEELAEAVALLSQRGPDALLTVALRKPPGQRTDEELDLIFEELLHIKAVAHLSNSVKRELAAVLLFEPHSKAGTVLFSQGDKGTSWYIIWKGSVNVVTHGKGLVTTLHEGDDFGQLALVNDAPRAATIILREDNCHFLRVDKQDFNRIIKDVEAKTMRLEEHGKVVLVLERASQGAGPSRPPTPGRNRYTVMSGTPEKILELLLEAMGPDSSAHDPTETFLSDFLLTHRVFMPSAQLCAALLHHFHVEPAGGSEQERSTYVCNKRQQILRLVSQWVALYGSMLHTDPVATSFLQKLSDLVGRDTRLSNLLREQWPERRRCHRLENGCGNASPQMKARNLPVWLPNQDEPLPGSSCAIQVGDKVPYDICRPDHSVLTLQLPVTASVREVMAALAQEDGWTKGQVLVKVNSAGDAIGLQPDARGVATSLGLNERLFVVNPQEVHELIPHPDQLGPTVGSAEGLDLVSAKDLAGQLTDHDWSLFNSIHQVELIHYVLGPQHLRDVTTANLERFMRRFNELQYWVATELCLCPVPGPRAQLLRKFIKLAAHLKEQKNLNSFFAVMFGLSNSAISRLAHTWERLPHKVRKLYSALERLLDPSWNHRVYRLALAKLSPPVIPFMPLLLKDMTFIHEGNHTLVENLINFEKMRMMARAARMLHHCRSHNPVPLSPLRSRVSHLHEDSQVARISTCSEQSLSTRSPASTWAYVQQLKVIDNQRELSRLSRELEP
Method in brief: (§1)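 Rap1B–BODIPY-GDP (250 nM) with 50 uM GDP; compounds pin-transferred to 9.74 nM–152 uM final (activator) or from 7.32 nM upwards (inhibitor). Fluorescence Ex/Em 480/540 nm read at 5 and 30 min, then after adding cAMP or buffer, at room temperature.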

[3] = molecular target: Tumor susceptibility gene 101 protein (Homo sapiens) (UniProt Q99816); experiment: qHTS Assay for Iinhibitors of HIV-1 Budding by Blocking the Interaction of PTAP/TSG101: Hit Validation (AID 651600); further: nearly all actives have a fitted effect of over 70% in size
Sequence of Tumor susceptibility gene 101 protein (Homo sapiens) (Q99816 whole entry, looked up, the tested form may be a part): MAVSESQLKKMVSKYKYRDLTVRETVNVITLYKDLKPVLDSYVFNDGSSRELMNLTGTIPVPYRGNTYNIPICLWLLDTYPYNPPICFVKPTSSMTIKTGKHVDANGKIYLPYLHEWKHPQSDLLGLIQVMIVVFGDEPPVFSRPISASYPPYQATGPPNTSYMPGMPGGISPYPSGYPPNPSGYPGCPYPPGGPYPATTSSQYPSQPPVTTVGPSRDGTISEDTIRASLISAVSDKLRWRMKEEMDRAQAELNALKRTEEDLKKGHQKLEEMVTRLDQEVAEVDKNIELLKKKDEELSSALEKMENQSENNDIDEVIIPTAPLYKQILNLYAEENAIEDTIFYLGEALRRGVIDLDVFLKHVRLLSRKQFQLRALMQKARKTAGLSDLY
Method in brief: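 Compounds are added to the Tsg101 binding domain (10 uM final) in pH 7.5 HEPES buffer. FITC-PTAP peptide follows at 50 nM final. After 20 min at r.t., polarized FITC emission is measured.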

[4] = molecular target: Rap guanine nucleotide exchange factor 4 (Homo sapiens) (UniProt Q8WZA2); experiment: Confirmatory qHTS for agonist of cAMP-regulated guanine nucleotide exchange factor 4 (EPAC2) (AID 1645884);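 further: nucleotide exchange releases bodipy-GDP from Rap1 and this lowers its fluorescence; nearly all actives have a fitted effect of over 65% in size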
[5] = molecular target: Rap guanine nucleotide exchange factor 3 (Homo sapiens) (UniProt O95398); experiment: Counterscreen qHTS for agonist of cAMP-regulated guanine nucleotide exchange factor 3 (EPAC1) (AID 1645889); further: nearly all actives have a fitted effect of over 40% in size
Method in brief: as §1
Potency means the concentration at half of the fitted maximal effect.

Question: What does the source list for `CC1CCN(c2ccc3c(c2)S(=O)(=O)c2cccc(C(=O)NC[C@@H]4CCCO4)c2C3=O)CC1`?
Answer: Potency [1]: inactive; Potency [2]: inactive

Question: Which results are given for `CCCCN(C)C1=CC2=CC(=C(C#N)C#N)CCC2CC1` (stereo unspecified)?
Answer: Potency [3]: inactive; Potency [4]: 126 µM (active); Potency [5]: 39.8 µM (active)

Question: `Cn1cc(-c2cnc3c(NC=O)cc(-c4cccc(C(F)(F)F)c4)cn23)cn1` was tested. Which Potency [1] did it give?
Answer: The Potency was “inactive”.

Question: What about the Potency [2] of the same molecule?
Answer: The Potency was “inactive”.

Question: For `COc1cccc(C2=NN(C(=O)c3ccco3)C(c3ccco3)C2)c1` (stereo unspecified), which Potency [1] is on record?
Answer: The Potency was “inactive”.

Question: What about the Potency [2] of the same molecule?
Answer: Its Potency is “inactive”.

Question: And the Potency [5]?
Answer: Its Potency is “inactive”.

Question: With `Cc1cc(C(=O)CCC(=O)N2CCN(S(=O)(=O)c3ccccc3)CC2)c(C)s1` as the molecule, how does the Potency [4] read?
Answer: The Potency was 112 µM (active).

Question: And the Potency [2]?
Answer: Its Potency is “inactive”.

Question: And the Potency [5]?
Answer: The Potency was “inactive”.

Question: Which Potency [1] does the source give for `COc1cccc(CNc2cccc3cccnc23)c1O` here?
Answer: Its Potency is “inactive”.

Question: What about the Potency [2] of the same molecule?
Answer: Its Potency is “inactive”.

Question: Which Potency [1] does the source give for `COc1ccc(O)c(C(c2c(C)[nH][nH]c2=O)c2c(C)[nH][nH]c2=O)c1` here?
Answer: Its Potency is 75.7 µM (active).

Question: And the Potency [2]?
Answer: Its Potency is “inactive”.

Question: What does the source list for `CCN(CC)C1=CC2=CC(=C(C#N)C#N)CCC2CC1` (stereo unspecified)?
Answer: Potency [3]: inactive; Potency [4]: 112 µM (active); Potency [2]: inactive; Potency [5]: 25.1 µM (active)

Question: What does the source list for `COc1ccccc1Oc1nc(-c2cccnc2)nc2ccccc12`?
Answer: Potency [1]: 67.5 µM (active); Potency [2]: inactive

Question: For `Cc1cc2ccccn2c1C(=O)c1ccccc1Br`, which Potency [1] is on record?
Answer: Its Potency is “inactive”.

Question: What about the Potency [2] of the same molecule?
Answer: Its Potency is “inactive”.

Question: And the Potency [5]?
Answer: Its Potency is 25.1 µM (active).

Question: Which Potency [3] does the source give for `CN1/C(=C\C=C2/C(=O)Oc3ccccc3C2=O)C(C)(C)c2ccccc21` here?
Answer: Its Potency is “inactive”.

Question: And the Potency [1]?
Answer: Its Potency is “inactive”.

Question: What about the Potency [5] of the same molecule?
Answer: Its Potency is 20 µM (active).

Question: Which results are given for `COCCn1c(-c2ccc(OC)cc2)c(-c2ccc(OC)cc2)oc1=O`?
Answer: Potency [1]: inactive; Potency [2]: inactive

Question: Which results are given for `S=C(Nc1ccc2nsnc2c1)NC1CCCCC1`?
Answer: Potency [1]: inactive; Potency [2]: inactive

Question: Which Potency [1] does the source give for `Nc1ccc(CSc2ccc(Cl)cc2)c(Cl)c1` here?
Answer: The Potency was 21.3 µM (active).

Question: And the Potency [2]?
Answer: The Potency was “inactive”.

Question: What does the source list for `Cc1c(CCC(=O)O)c(=O)oc2c(C)c3occ(-c4ccc(Br)cc4)c3cc12`?
Answer: Potency [1]: inactive; Potency [2]: inactive; Potency [5]: inactive

Question: Which results are given for `N=C1/C(=C\c2ccc(-c3cccc(C(=O)O)c3)o2)C(=O)N=C2SC=C(c3ccccc3)N12`?
Answer: Potency [4]: 100 µM (active); Potency [2]: inactive; Potency [5]: inactive

Question: What does the source list for `COC(=O)c1ccc(COc2ccc(/C=C(\C#N)c3nc4ccccc4[nH]3)cc2OC)o1`?
Answer: Potency [1]: inactive; Potency [2]: inactive

Question: What does the source list for `Oc1ccc(Cl)cc1CNc1cccc2cccnc12`?
Answer: Potency [1]: inactive; Potency [2]: inactive

Question: How did the Potency [1] turn out when `OCc1ccc(-c2ccccc2)c(-c2ccccc2)c1` was run?
Answer: The Potency was “inactive”.

Question: What about the Potency [2] of the same molecule?
Answer: Its Potency is “inactive”.

Question: Which results are given for `O=C(c1cc(Cl)ccc1Cl)N1CCc2ccccc21`?
Answer: Potency [1]: 33.8 µM (active); Potency [2]: inactive

Question: How did the Potency [1] turn out when `O=C(N/N=C/c1ccc(OC(=O)c2ccccc2Cl)cc1)c1cc(O)cc(O)c1` was run?
Answer: Its Potency is “inactive”.

Question: What about the Potency [2] of the same molecule?
Answer: The Potency was “inactive”.

Question: Which results are given for `CC(=O)OCCn1c2nc(=O)[nH]c(=O)c-2nc2cc(C)c(C)cc21`?
Answer: Potency [3]: 0.919 µM (active); Potency [4]: 100 µM (active); Potency [2]: 100 µM (active)

Question: How did the Potency [4] turn out when `Cc1cccc(C)c1NC(=O)CN1C(=O)S/C(=C\c2cccn2-c2cccc(C(=O)O)c2)C1=O` was run?
Answer: Its Potency is 100 µM (active).

Question: What about the Potency [2] of the same molecule?
Answer: The Potency was “inactive”.

Question: What about the Potency [5] of the same molecule?
Answer: Its Potency is “inactive”.

Question: What does the source list for `COC(=O)C(C)Sc1nc2ccsc2c(=O)n1Cc1ccccc1` (stereo unspecified)?
Answer: Potency [1]: 26.9 µM (active); Potency [2]: inactive

Question: What does the source list for `CCN(CC)CCCC(C)n1c2nc(=O)[nH]c(=O)c-2nc2cc(Cl)ccc21` (stereo unspecified)?
Answer: Potency [4]: 100 µM (active); Potency [5]: 63.1 µM (active)

Question: For `CC(NC1=CC(=O)c2cccnc2C1=O)C(O)c1ccccc1` (stereo unspecified), which Potency [1] is on record?
Answer: Its Potency is “inactive”.

Question: And the Potency [2]?
Answer: Its Potency is “inactive”.

Question: How did the Potency [1] turn out when `O=S(=O)(c1ccc2[nH]c3c(c2c1)CCCC3)N1CCCCC1` was run?
Answer: Its Potency is “inactive”.

Question: And the Potency [2]?
Answer: The Potency was “inactive”.

Question: Which Potency [1] does the source give for `O=C(CC1Sc2ccccc2NC1=O)OCc1cc(=O)oc2cc(O)ccc12` (stereo unspecified) here?
Answer: Its Potency is “inactive”.

Question: What about the Potency [5] of the same molecule?
Answer: Its Potency is “inactive”.

Question: How did the Potency [1] turn out when `O/N=C(/c1ccc(F)cc1)C1CC1c1c(F)cccc1Cl` (stereo unspecified) was run?
Answer: Its Potency is “inactive”.

Question: And the Potency [2]?
Answer: Its Potency is “inactive”.

Question: For `O=c1oc2c(O)cccc2cc1-c1nc2ccccc2[nH]1`, which Potency [1] is on record?
Answer: Its Potency is “inactive”.

Question: And the activity change, negative = inhibition [2]?
Answer: The activity change, negative = inhibition was -8.32% [at 30.8 µM].
